Assay results reported in PubChem BioAssay (NCATS).
Results filed as inconclusive are left out. Where a call stands in place of a potency, no number is given. Active and inactive are the calls of the source. Calls follow the shape of the dose curve; as a rule, active = well fitted curve in the direction sought with a large enough effect; inconclusive = small, poorly fitted or top-dose-only effect, or another doubt; inactive = no such curve, though single readings can be large; an effect the other way counts as inactive or inconclusive.

Experiment: qHTS assay for measurement of the activity of small molecule inhibitors on Zika virus induced Caspase-3 activity in human iPSC derived neural progenitor cells (hNPCs) (AID 1224857); also: nearly all actives have a fitted effect of over 65% in size
Details: hNPCs ZIKV-induced caspase-3/7, Caspase-Glo luminescence, 6 h; series mostly up to 45.7 µM
Procedure, shortened: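 In medium with heparin 2 ug/ml and cyclopamine 2 uM, hNPCs (350 cells/well) received compound for one hour and then Zika virus at 2 FFU/cell; caspase activity was measured by Caspase-Glo 3/7 luminescence 6 h post-infection.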

| Compound | Potency |
| --- | --- |
| O=C(O)Cn1cnnn1 | inactive |
| O=C(O)C1CCC1 | inactive |
| O=C(O)c1ccc(OCCN2CCCCC2)cc1 | inactive |
| CC(C)CCCC(C)NCCC(C)C (stereo unspecified) | inactive |
| CC(=O)OCC[N+](C)(C)C | inactive |
| Cc1ccc(C(=O)Oc2ccc(C(O)CNC(C)(C)C)cc2OC(=O)c2ccc(C)cc2)cc1 (stereo unspecified) | inactive |
| Nc1ccc2c(c1)CN1C(=O)c3ccccc3C1=N2 | inactive |
| O=C1Cc2cc(Cl)ccc2N1 | inactive |
| CCCCCCCCCCCCCCCCCCN(C)C | inactive |
| CCCCOC(=O)CCCCCCCCC(=O)OCCCC | inactive |
| O=C(O)C(=O)Nc1cccc(-c2nn[nH]n2)c1 | inactive |
| CN1[C@@H]2CC[C@H]1CC(NC(=O)n1c(=O)[nH]c3ccccc31)C2 (stereo partly specified) | inactive |
| O=C(OCCN1CCOCC1)c1cccnc1Nc1cccc(C(F)(F)F)c1 | inactive |
| C/C(=N\O)[C@@H](C)NCC(C)(C)CN[C@H](C)/C(C)=N/O | inactive |
| O=C1CCCc2c(O)cccc21 | inactive |
| Cc1nc(N)nc(N)c1-c1ccc(Cl)c(Cl)c1 | inactive |
| NC(=O)NS(=O)(=O)c1ccc(Cl)cc1 | inactive |
| CCC1=C[C@@H]2CN(C1)Cc1c([nH]c3ccccc13)[C@@](C(=O)OC)(c1cc3c(cc1OC)N(C)[C@H]1[C@@](O)(C(=O)OC)[C@H](OC(C)=O)[C@]4(CC)C=CCN5CC[C@]31[C@@H]54)C2 | inactive |
| CCCC(=O)O[C@]1(C(=O)CC)CC[C@H]2[C@@H]3CCC4=CC(=O)CC[C@]4(C)[C@H]3[C@@H](O)C[C@@]21C | inactive |

Experiment: qHTS assay for measurement of the activity of small molecule inhibitors on Zika virus induced Caspase-3 activity in human astrocytoma cells (AID 1224859)
Details: SNB-19 ZIKV-induced caspase-3/7, luminescence, 6 h; series mostly up to 45.7 µM
Procedure, shortened: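 A cell-based luminescent caspase-3/7 assay used SNB-19 cells infected with ZIKV (2 FFU/cell) for 6 h following 1 h compound pretreatment.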

| Compound | outcome |
| --- | --- |
| Cc1ncc([N+](=O)[O-])n1C | inactive |
| OC1(c2ccc(Cl)cc2)CCNCC1 | inactive |
| Nc1nc(=O)n([C@@H]2O[C@H](CO)[C@@H](O)[C@@H]2F)cc1I | inactive |
| CCCCCCCCCCCCCC[N+](C)(C)C | inactive |
| CC1CCCCN1CCCOC(=O)c1ccc(OC2CCCCC2)cc1 (stereo unspecified) | inactive |
| CCCCCCCCCCCCCCCCCCNC(=O)OC1CCN(C(=O)OC[C@H](COC(=O)N(Cc2cccc[n+]2CC)C(=O)c2ccccc2OC)OC)CC1 | inactive |
| CC[C@@]1(O)C(=O)OCc2c1cc1n(c2=O)Cc2c-1nc1ccccc1c2/C=N/OC(C)(C)C | inactive |
| CCN(CC)CCOc1ccc(/C(=C(\Cl)c2ccccc2)c2ccccc2)cc1 | inactive |
| CC[N+]1(CC)CCC(=C(c2ccccc2)c2ccccc2)C1C (stereo unspecified) | inactive |
| NS(=O)(=O)c1cc(C(=O)NN2C[C@H]3[C@H]4CCC(C4)[C@H]3C2)ccc1Cl | inactive |
| Cc1ccc(CCn2c3c(c4cc(Cl)ccc42)CN(C)CC3)cn1 | inactive |
| O=C1OC2(c3ccccc31)c1cc(I)c(O)c(I)c1Oc1c2cc(I)c(O)c1I | inactive |
| CCCCCCCCCCCCCCCC[n+]1ccccc1 | inactive |
| C/C(=C1\CCOC(=O)S1)N(C=O)Cc1cnc(C)nc1N | inactive |
| Cc1oc(=O)oc1COC(=O)[C@@H]1N2C(=O)[C@@H](NC(=O)[C@H](N)c3ccccc3)[C@H]2SC1(C)C | inactive |
| O=C(O)Cn1cnnn1 | inactive |

| Compound | outcome |
| --- | --- |
| O=C(O)C1CCC1 | inactive |
| O=C(O)c1ccc(OCCN2CCCCC2)cc1 | inactive |
| CC(C)CCCC(C)NCCC(C)C (stereo unspecified) | inactive |
| Cc1ccc(C(=O)Oc2ccc(C(O)CNC(C)(C)C)cc2OC(=O)c2ccc(C)cc2)cc1 (stereo unspecified) | inactive |
| Nc1ccc2c(c1)CN1C(=O)c3ccccc3C1=N2 | inactive |
| O=C1Cc2cc(Cl)ccc2N1 | inactive |
| CCCCCCCCCCCCCCCCCCN(C)C | inactive |
| CCCCOC(=O)CCCCCCCCC(=O)OCCCC | inactive |
| O=C(O)C(=O)Nc1cccc(-c2nn[nH]n2)c1 | inactive |
| O=C(OCCN1CCOCC1)c1cccnc1Nc1cccc(C(F)(F)F)c1 | inactive |
| C/C(=N\O)[C@@H](C)NCC(C)(C)CN[C@H](C)/C(C)=N/O | inactive |
| O=C1CCCc2c(O)cccc21 | inactive |
| Cc1nc(N)nc(N)c1-c1ccc(Cl)c(Cl)c1 | inactive |
| NC(=O)NS(=O)(=O)c1ccc(Cl)cc1 | inactive |
| CCC1=C[C@@H]2CN(C1)Cc1c([nH]c3ccccc13)[C@@](C(=O)OC)(c1cc3c(cc1OC)N(C)[C@H]1[C@@](O)(C(=O)OC)[C@H](OC(C)=O)[C@]4(CC)C=CCN5CC[C@]31[C@@H]54)C2 | inactive |
| CCCC(=O)O[C@]1(C(=O)CC)CC[C@H]2[C@@H]3CCC4=CC(=O)CC[C@]4(C)[C@H]3[C@@H](O)C[C@@]21C | inactive |

Experiment: P-glycoprotein substrates identified in KB-8-5-11 adenocarcinoma cell line, qHTS therapeutic library screen (AID 1346987); also: nearly all actives have a fitted effect of over 65% in size
Details: KB-8-5-11 (P-gp overexpressing) viability, CellTiter-Glo, 72 h; series mostly up to 44.5 µM
Procedure, shortened: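 Human cervical adenocarcinoma KB-8-5-11 cells, selected in colchicine to over-express P-gp and assayed without it, were exposed for 72 h to titrated compounds. An ATP-based luminescent viability signal gave AC50.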

| Compound | Potency |
| --- | --- |
| O=C(COCCOCCOCC(=O)Nc1c(I)cc(I)c(C(=O)O)c1I)Nc1c(I)cc(I)c(C(=O)O)c1I | inactive |
| Nc1nnnn1-c1ccccc1 | inactive |
| COc1cc(C(=O)OC(COCCC(C)C)CN2CCOCC2)cc(OC)c1OC (stereo unspecified) | inactive |
| CC(=O)OCC[N+](C)(C)C | inactive |
| CN1[C@@H]2CC[C@H]1CC(NC(=O)n1c(=O)[nH]c3ccccc31)C2 (stereo partly specified) | inactive |

Experiment: NS1 protein of Zika virus - qHTS assay to identify small molecule inhibitors in human HEK 293 cells (AID 1347053); also: nearly all actives have a fitted effect of over 55% in size
Details: HEK293 ZIKV MR766 infection, NS1 TR-FRET, 24 h; series mostly up to 46.1 µM
Procedure, shortened: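 TR-FRET signal from two anti-ZIKV NS1 antibodies quantified NS1 in HEK 293 cells 24 h after MR766 infection at MOI = 0.5; compounds were added 1 h before virus. Uninfected cells and infected cells defined the NS1 normalization range.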

| Compound | Potency |
| --- | --- |
| O=C(COCCOCCOCC(=O)Nc1c(I)cc(I)c(C(=O)O)c1I)Nc1c(I)cc(I)c(C(=O)O)c1I | inactive |
| Nc1nnnn1-c1ccccc1 | inactive |
| COc1cc(C(=O)OC(COCCC(C)C)CN2CCOCC2)cc(OC)c1OC (stereo unspecified) | inactive |
| CC(=O)OCC[N+](C)(C)C | inactive |
| CN1[C@@H]2CC[C@H]1CC(NC(=O)n1c(=O)[nH]c3ccccc31)C2 (stereo partly specified) | inactive |
